Experiment [1] in a line: qHTS of pediatric cancer cell lines to identify multiple opportunities for drug repurposing: Confirmatory screen for U-2 OS cells (AID 1347122). Further: nearly all actives have a fitted effect of over 65% in size. Further: potency means the concentration at half of the fitted maximal effect. The procedure, abridged: (§1)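 Viability after 48 h compound treatment at 37C, 500-1,000 cells/well, read as ATP luminescence with CellTiter-Glo. Primary screens used 11-point (MIPE, 0.78 nM-46 µM) or 8-point (NPC, 0.59 nM-46 µM) final concentrations; follow-up screens used 11-point dilutions.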
Background: In qHTS, concentration-response curves come from the screen itself.

The nature of experiment [2]: qHTS of pediatric cancer cell lines to identify multiple opportunities for drug repurposing: Confirmatory screen for Rh41 cells (AID 1347123).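 Further: 48 h compound exposure; nearly all actives have a fitted effect of over 60% in size.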 Further: potency means the concentration at half of the fitted maximal effect. The method, boiled down: as §1
The nature of experiment [3]: qHTS of pediatric cancer cell lines to identify multiple opportunities for drug repurposing: Confirmatory screen for RD cells (AID 1347124).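 Further: cells exposed to compound for 48 h before viability readout; nearly all actives have a fitted effect of over 65% in size.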 Further: potency means the concentration at half of the fitted maximal effect. The method, boiled down: as §1
A short description of experiment [4]: qHTS of pediatric cancer cell lines to identify multiple opportunities for drug repurposing: Confirmatory screen for Rh18 cells (AID 1347125). Further: nearly all actives have a fitted effect of over 55% in size. Further: potency means the concentration at half of the fitted maximal effect. The method, boiled down: as §1
Experiment [5] can be described thus: qHTS of pediatric cancer cell lines to identify multiple opportunities for drug repurposing: Confirmatory screen for OHS-50 cells (AID 1347128).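 Further: compound exposure lasted 48 h at 37 degrees C; nearly all actives have a fitted effect of over 55% in size.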 Further: potency means the concentration at half of the fitted maximal effect. The method, boiled down: as §1
Experiment [6] can be described thus: qHTS of pediatric cancer cell lines to identify multiple opportunities for drug repurposing: Confirmatory screen for SK-N-SH cells (AID 1347129).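 Further: cells exposed to compound for 48 h before viability read; nearly all actives have a fitted effect of over 60% in size.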 Further: potency means the concentration at half of the fitted maximal effect. The procedure, abridged: as §1
In experiment [7] the test system is Zika virus NS2B-NS3 protease. Put plainly: Primary screen GU AMC qHTS for Zika virus inhibitors (AID 1347154). Further: nearly all actives have a fitted effect of over 70% in size. The method, boiled down: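 Unlinked Zika NS2B hydrophilic domain–NS3 protease complex at 25 nM in 10 mM Tris-HCl pH 8.0, 0.01% Tween 20, with an AMC peptide substrate. Fluorescence change (340/450 nm) over 15 min at room temperature, normalized to controls, fitted to 4-parameter Hill.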

Experiment [8] is described as follows: qHTS of pediatric cancer cell lines to identify multiple opportunities for drug repurposing: Confirmatory screen for Saos-2 cells (AID 1347127). Further: nearly all actives have a fitted effect of over 60% in size. Further: potency means the concentration at half of the fitted maximal effect. The method, boiled down:
as §1

Experiment [9] is described as follows: qHTS of pediatric cancer cell lines to identify multiple opportunities for drug repurposing: Confirmatory screen for Rh30 cells (AID 1347126). Further: potency means the concentration at half of the fitted maximal effect; nearly all actives have a fitted effect of over 55% in size. The procedure, abridged:
as §1

For experiment [10], the system named is Zika virus NS2B-NS3 protease (unlinked complex). Put plainly: Primary screen GU Rhodamine qHTS for Zika virus inhibitors: Unlinked NS2B-NS3 protease assay (AID 1347159). Further: nearly all actives have a fitted effect of over 60% in size. Further: potency means the concentration at half of the fitted maximal effect. The procedure, abridged:
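Percent inhibition derives from the 15-min fluorescence change (ex 480, em 540 nm), normalized to no-enzyme and no-inhibitor wells. Reactions contained 25 nM NS2B-NS3 complex and 1.5 microM substrate in 10 mM Tris-HCl pH 8.0.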

Experiment [11] deals with Zika virus NS2B-NS3 protease (linked construct). Put plainly: Primary screen NINDS Rhodamine qHTS for Zika virus inhibitors (AID 1347160). Further: nearly all actives have a fitted effect of over 55% in size. The procedure, abridged:
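In 10 mM Tris-HCl pH 8.0 containing 0.01% Tween 20, linked NS2B-NS3 protease (25 nM final) is exposed to test compounds for 15 min. Cleavage of 1.5 microM Rhodamine110 substrate is tracked by fluorescence over 15 min.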

Records with an inconclusive call do not appear. Active and inactive are the calls of the source. The call rests on the fitted dose curve; in most records, active means well fitted curve in the direction sought with a large enough effect; inconclusive means small, poorly fitted or top-dose-only effect, or another doubt; inactive means no such curve, though single readings can be large; an effect the other way counts as inactive or inconclusive. Non-standard residues stand in square brackets, D forms with d. Residues, ends and D or L forms follow the SMILES beside them. *: point of attachment. Nva = CCC[C@H](N)C(=O)O; Cbz = O=C(OCc1ccccc1)*

With `COc1ccc(C(C)=O)c(O)c1`, the Potency result in experiment [1], in experiment [2], in [3], in experiment [4], in experiment [5] and in [6] was “inactive” each time. The Potency result in experiment [7] was “inactive”.
In the case of `C=CC(=O)N1CCc2ccc(-n3c(=O)ccc4cnc5ccc(-c6cnn(C)c6)cc5c43)cc21`, the Potency was 5.22 µM (active) in experiment [1], 8.27 µM (active) in [2], 10.4 µM (active) in [3] and 5.22 µM (active) in experiment [8]. Besides, the Potency result in [4] and in [7] was “inactive” each time.
`CNC(=O)Nc1ccc(-c2nc(N3CC4CCC(C3)O4)c3cnn(C4CCC5(CC4)OCCO5)c3n2)cc1`: the Potency in [2] is 0.131 µM (active); in experiment [3] it was 0.522 µM (active); in experiment [4] it was 0.233 µM (active); in experiment [8] it was 1.31 µM (active); in experiment [5], 3.29 µM (active). In addition, the Potency entry in [7] was “inactive”.
Take `CC[C@]12C=CCN3CC[C@@]4(c5cc([C@@]6(C(=O)OC)C[C@H]7C[C@@H](C(C)(F)F)CN(Cc8c6[nH]c6ccccc86)C7)c(OC)cc5N(C)[C@H]4[C@@](O)(C(=O)OC)[C@H]1OC(C)=O)[C@@H]32`: the Potency in [2] is 3.69 µM (active). In addition, the Potency entry in experiment [3], in experiment [4], in experiment [8], in experiment [5], in [6] and in experiment [7] was “inactive” each time.
On to `CCC[C@@H](C=O)NC(=O)[C@H](CC(C)C)NC(=O)[C@H](CC(C)C)NC(=O)OCc1ccccc1` (Cbz-Leu-Leu-[Nva]-aldehyde), for which the Potency in experiment [2] was 1.04 µM (active); in [3], 1.31 µM (active); in [4] it was 3.69 µM (active); in experiment [8] it was 3.29 µM (active); in experiment [5], 2.33 µM (active). For the same compound, in experiment [7], the Potency result was “inactive”.
Turning to `N#Cc1c(NC(=O)c2cccc3ccccc23)sc2c1CCCC2`, the Potency is 0.657 µM (active) in experiment [1] and 0.261 µM (active) in experiment [8]. Moreover, the Potency entry in experiment [4] and in [7] was “inactive” in each case.
`CC(C)N1[N]C(=C2C=c3cc(O)ccc3=N2)c2c(N)ncnc21`: the Potency in experiment [2] is 0.522 µM (active); in experiment [3], 11.7 µM (active); in experiment [4] it was 6.57 µM (active); in experiment [9], 1.65 µM (active); in experiment [8], 10.4 µM (active). The Potency entry in experiment [7] is “inactive”.
With `O=C(Nc1cc2cc[nH]c2cn1)c1ccccc1`, the Potency entry in [1], in experiment [7], in experiment [10] and in [11] was “inactive” throughout. Besides, the Potency in experiment [4] was 8.27 µM (active).
For `CC(=O)[C@]1(O)Cc2c(O)c3c(c(O)c2[C@@H](O[C@H]2C[C@H](N)[C@@H](O)[C@H](C)O2)C1)C(=O)c1ccccc1C3=O`, the Potency in [2] is 0.329 µM (active); in experiment [3] it was 0.737 µM (active); in [4], 6.57 µM (active); in [5] it was 1.31 µM (active); in experiment [6], 0.209 µM (active). Besides, the Potency entry in [8] and in [7] was “inactive” each time.
Consider `NS(=O)(=O)OC[C@@H]1C[C@@H](n2ccc3c(N[C@H]4CCc5ccccc54)ncnc32)C[C@H]1O`, for which the Potency result in experiment [1], in experiment [3], in experiment [4], in experiment [8] and in [7] was “inactive” each time.
Take `Oc1ccc(-c2ccc(-c3cc(Nc4cccc(CNC5CC5)c4)n[nH]3)cc2)c(O)c1`: the Potency in experiment [2] was 3.69 µM (active); in experiment [3], 5.22 µM (active); in [4] it was 16.5 µM (active); in experiment [9], 5.22 µM (active); in [8], 9.27 µM (active). Moreover, the Potency entry in experiment [6] and in [7] was “inactive” throughout.
For `CNC(=O)c1ccc(Nc2cc(Nc3ccccc3S(=O)(=O)C(C)C)c3cc[nH]c3n2)nc1`, the Potency was 5.85 µM (active) in [2]; 9.27 µM (active) in experiment [3]; 18.5 µM (active) in experiment [4]; 4.14 µM (active) in experiment [9]; 5.85 µM (active) in [8]; 8.27 µM (active) in experiment [5]. Moreover, in experiment [7], the Potency entry is “inactive”.
On to `CC(=O)NCC(=O)N1[C@H]2CC[C@H]1c1cc(Nc3ncc(C(F)(F)F)c(NC4CCC4)n3)ccc12`, for which the Potency in experiment [2] was 1.31 µM (active); in experiment [3], 13.1 µM (active); in [4], 2.93 µM (active); in experiment [9], 3.69 µM (active); in experiment [8] it was 0.585 µM (active); in experiment [5], 2.61 µM (active). For the same compound, in experiment [6], the Potency was 2.09 µM (active). The Potency entry in experiment [7] was “inactive”.
Turning to `O=C(O)c1ccc(Nc2ncc3c(n2)-c2ccc(Cl)cc2C(c2c(F)cccc2F)=NC3)cc1`, the Potency in experiment [1] was 4.14 µM (active); in [2], 2.33 µM (active); in experiment [10], 8.91 µM (active).
Take `C=C1C(=CC=C2CCC[C@]3(C)[C@@H]([C@H](C)CCCC(C)(C)O)CC[C@@H]23)C[C@@H](O)C[C@@H]1O`: the Potency result in [2], in experiment [3], in [4], in experiment [8] and in experiment [5] was “inactive” each time.
On to `CCC(C(=O)O)C1CCC(C)C(C(C)C(O)C(C)C(=O)C(CC)C2OC3(C=CC(O)[C@@]4(CC[C@](C)(C5CC[C@@](O)(CC)C(C)O5)O4)O3)C(C)CC2C)O1` (stereo not given in full), for which the Potency was 7.37 µM (active) in experiment [1]; 1.47 µM (active) in experiment [2]; 18.5 µM (active) in experiment [9]; 0.369 µM (active) in experiment [5]; 5.9 µM (active) in [6].
For the compound `Nc1ncn([C@@H]2O[C@H](CO)[C@@H](O)[C@@H]2O)c(=O)n1`, the Potency in [2] is 16.5 µM (active); in experiment [3], 20.8 µM (active); in experiment [4] it was 20.8 µM (active); in experiment [9], 18.5 µM (active); in [8], 20.8 µM (active); in [5] it was 5.85 µM (active). The Potency result in experiment [7] was “inactive”.
`CCN(CC)Cc1ccc2cc(COC(=O)Nc3ccc(C(=O)NO)cc3)ccc2c1`: the Potency entry in [1], in [2], in [8], in [6], in [7] and in experiment [10] was “inactive” each time. Also, in experiment [11], the Potency result was “inactive”.
Take `Nc1nc2c(c(=O)[nH]1)N(C=O)[C@H](CNc1ccc(C(=O)N[C@@H](CCC(=O)O)C(=O)O)cc1)CN2`: the Potency result in experiment [2], in [3], in experiment [4], in experiment [8], in experiment [6] and in experiment [7] was “inactive” throughout.
With `COc1ccc2c(c1OC)C(=O)OC2[C@H]1c2c(cc3c(c2OC)OCO3)CCN1C` (stereo not given in full), the Potency result in experiment [1], in [3], in experiment [4], in experiment [8], in [5] and in experiment [7] was “inactive” in each case.
For `O=C1NCCc2[nH]c(-c3ccncc3)cc21`, the Potency in experiment [1] is 2.93 µM (active); in [2], 2.33 µM (active); in experiment [8] it was 3.69 µM (active); in experiment [5], 2.93 µM (active). The Potency result in [7] was “inactive”.

Values taken from PubChem BioAssay (NCATS).
